# ± gives the standard deviation.
# B1: H2B 17-29 A V T Kac A Q Kac K D G Kac Kac R (peptide)
# chain: AVTKAQKKDGKKR
# B2: H2B 17-29 A V T Kac A Q Kac K D G K Kac R (peptide)
# chain: AVTKAQKKDGKKR
# B3: H2B 17-29 A V T Kac A Q Kac K D G K K R (peptide)
# chain: AVTKAQKKDGKKR
# B4: H2B 17-29 A V T Kac A Q K Kac D G Kac Kac R (peptide)
# chain: AVTKAQKKDGKKR
# B5: H2B 17-29 A V T Kac A Q Kac Kac D G Kac K R (peptide)
# chain: AVTKAQKKDGKKR
# B6: H2B 17-29 A V T Kac A Q Kac K D G Kac K R (peptide)
# chain: AVTKAQKKDGKKR
# B7: H2B 17-29 A V T Kac A Q K Kac D G K K R (peptide)
# chain: AVTKAQKKDGKKR
# B8: H2B 17-29 A V T K A Q K K D G K K R (peptide)
# chain: AVTKAQKKDGKKR
# B9: H2B 17-29 A V T Kac A Q Kac Kac D G K K R (peptide)
# chain: AVTKAQKKDGKKR
# B10: H2B 17-29 A V T Kac A Q Kac Kac D G Kac Kac R (peptide)
# chain: AVTKAQKKDGKKR
# Tests used:
# Assay in all cases: peptide microarray binding signal (635 nm), min-max normalized on array (fraction of array maximum); higher = stronger binding
# Settings in all cases: peptide region: H2B 17-29
# [1] = molecular target: T1, HaloTag-ATRX ADD domain (163-292)
# T1 chain: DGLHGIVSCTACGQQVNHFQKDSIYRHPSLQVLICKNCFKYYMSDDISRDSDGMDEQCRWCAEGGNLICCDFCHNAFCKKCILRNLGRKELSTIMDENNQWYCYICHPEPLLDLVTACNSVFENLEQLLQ
# Method: (§1)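 Histone 13-mer peptides were synthesized as cellulose conjugates with a C-terminal 20-atom PEG linker and printed in triplicate on nitrocellulose. The sequence given is the unmodified backbone; PTMs (Kme1/2/3, Kac, Sph/Tph, Rme/Rme2a/Rme2s, Rcit) are listed in the label and the 'peptide modifications' condition. Slides were probed at 4 °C for 1 h with biotin-labelled (HQ)5-HaloTag reader fusions (ATRX-ADD, ING2-PHD) then streptavidin-Alexa647, or with rabbit histone antibodies then anti-rabbit Alexa647. The mean 635 nm signal of the triplicate spots was scaled 0-1 between the lowest and highest values on each array.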
# [2] = molecular target: HaloTag-ING2 PHD (mouse Ing2 200-280)
# Method: as §1
# [3] = molecular target: anti-H3K4me3 antibody ab8580
# Method: as §1
# [4] = molecular target: anti-H3K9me3 antibody ab8898
# Method: as §1
# [5] = peptide modifications: H2BK20ac H2BK23ac H2BK27ac H2BK28ac, binder concentration: 1:2,000 dilution
# [6] = peptide modifications: H2BK20ac H2BK23ac H2BK27ac H2BK28ac, binder concentration: 1:10,000 dilution
# [7] = peptide modifications: H2BK20ac H2BK23ac H2BK28ac, binder concentration: 1:2,000 dilution
# [8] = peptide modifications: H2BK20ac H2BK23ac H2BK28ac, binder concentration: 1:10,000 dilution
# [9] = peptide modifications: H2BK20ac H2BK23ac, binder concentration: 50 nM
# [10] = peptide modifications: H2BK20ac H2BK23ac, binder concentration: 500 nM
# [11] = peptide modifications: H2BK20ac H2BK23ac, binder concentration: 10 nM
# [12] = peptide modifications: H2BK20ac H2BK23ac, binder concentration: 100 nM
# [13] = peptide modifications: H2BK20ac H2BK23ac, binder concentration: 1:2,000 dilution
# [14] = peptide modifications: H2BK20ac H2BK23ac, binder concentration: 1:10,000 dilution
# [15] = peptide modifications: H2BK20ac H2BK24ac H2BK27ac H2BK28ac, binder concentration: 1:2,000 dilution
# [16] = peptide modifications: H2BK20ac H2BK24ac H2BK27ac H2BK28ac, binder concentration: 1:10,000 dilution
# [17] = peptide modifications: H2BK20ac H2BK23ac H2BK24ac H2BK27ac, binder concentration: 1:2,000 dilution
# [18] = peptide modifications: H2BK20ac H2BK23ac H2BK24ac H2BK27ac, binder concentration: 1:10,000 dilution
# [19] = peptide modifications: H2BK20ac H2BK23ac H2BK27ac, binder concentration: 1:2,000 dilution
# [20] = peptide modifications: H2BK20ac H2BK23ac H2BK27ac, binder concentration: 1:10,000 dilution
# [21] = binder concentration: 1:2,000 dilution
# [22] = binder concentration: 1:10,000 dilution
# [23] = peptide modifications: H2BK20ac H2BK23ac H2BK24ac, binder concentration: 1:2,000 dilution
# [24] = peptide modifications: H2BK20ac H2BK23ac H2BK24ac, binder concentration: 1:10,000 dilution
# [25] = peptide modifications: H2BK20ac H2BK23ac H2BK24ac H2BK27ac H2BK28ac, binder concentration: 1:2,000 dilution
# [26] = peptide modifications: H2BK20ac H2BK23ac H2BK24ac H2BK27ac H2BK28ac, binder concentration: 1:10,000 dilution
binder,measurement,setting,value
B1,peptide microarray binding signal,"[1]; peptide modifications: H2BK20ac H2BK23ac H2BK27ac H2BK28ac, binder concentration: 50 nM",0.00414 ± 0.00019
same,peptide microarray binding signal,"[1]; peptide modifications: H2BK20ac H2BK23ac H2BK27ac H2BK28ac, binder concentration: 500 nM",0.00762 ± 0.00011
same,peptide microarray binding signal,"[2]; peptide modifications: H2BK20ac H2BK23ac H2BK27ac H2BK28ac, binder concentration: 10 nM",0.00913 ± 0.00015
same,peptide microarray binding signal,"[2]; peptide modifications: H2BK20ac H2BK23ac H2BK27ac H2BK28ac, binder concentration: 100 nM",0.0159 ± 0.00082
same,peptide microarray binding signal,[3]; [5],0.00168 ± 6.8e-05
same,peptide microarray binding signal,[3]; [6],0.0024 ± 4.3e-05
same,peptide microarray binding signal,[4]; [5],0.000861 ± 5.4e-05
same,peptide microarray binding signal,[4]; [6],0.000923 ± 9.6e-06
B2,peptide microarray binding signal,"[1]; peptide modifications: H2BK20ac H2BK23ac H2BK28ac, binder concentration: 50 nM",0.00429 ± 0.00027
same,peptide microarray binding signal,"[1]; peptide modifications: H2BK20ac H2BK23ac H2BK28ac, binder concentration: 500 nM",0.00667 ± 0.00058
same,peptide microarray binding signal,"[2]; peptide modifications: H2BK20ac H2BK23ac H2BK28ac, binder concentration: 10 nM",0.0115 ± 0.00023
same,peptide microarray binding signal,"[2]; peptide modifications: H2BK20ac H2BK23ac H2BK28ac, binder concentration: 100 nM",0.0129 ± 0.0013
same,peptide microarray binding signal,[3]; [7],0.00221 ± 0.00083
same,peptide microarray binding signal,[3]; [8],0.00097 ± 9.9e-06
same,peptide microarray binding signal,[4]; [7],0.000634 ± 2e-05
same,peptide microarray binding signal,[4]; [8],0.00104 ± 4.3e-05
B3,peptide microarray binding signal,[1]; [9],0.00492 ± 0.00049
same,peptide microarray binding signal,[1]; [10],0.002 ± 0.0004
same,peptide microarray binding signal,[2]; [11],0.00477 ± 0.00013
same,peptide microarray binding signal,[2]; [12],0.00333 ± 0.00048
same,peptide microarray binding signal,[3]; [13],0.000321 ± 3.2e-05
same,peptide microarray binding signal,[3]; [14],0.00097 ± 7e-05
same,peptide microarray binding signal,[4]; [13],0.000408 ± 6.9e-06
same,peptide microarray binding signal,[4]; [14],0.000634 ± 1.2e-05
B4,peptide microarray binding signal,"[1]; peptide modifications: H2BK20ac H2BK24ac H2BK27ac H2BK28ac, binder concentration: 50 nM",0.00276 ± 5.2e-05
same,peptide microarray binding signal,"[1]; peptide modifications: H2BK20ac H2BK24ac H2BK27ac H2BK28ac, binder concentration: 500 nM",0.00419 ± 0.00026
same,peptide microarray binding signal,"[2]; peptide modifications: H2BK20ac H2BK24ac H2BK27ac H2BK28ac, binder concentration: 10 nM",0.00436 ± 0.00021
same,peptide microarray binding signal,"[2]; peptide modifications: H2BK20ac H2BK24ac H2BK27ac H2BK28ac, binder concentration: 100 nM",0.00489 ± 0.00035
same,peptide microarray binding signal,[3]; [15],0.000472 ± 1.7e-05
same,peptide microarray binding signal,[3]; [16],0.000856 ± 8.9e-06
same,peptide microarray binding signal,[4]; [15],0.000468 ± 1.8e-05
same,peptide microarray binding signal,[4]; [16],0.000692 ± 7.3e-06
B5,peptide microarray binding signal,"[1]; peptide modifications: H2BK20ac H2BK23ac H2BK24ac H2BK27ac, binder concentration: 50 nM",0.00357 ± 0.00035
same,peptide microarray binding signal,"[1]; peptide modifications: H2BK20ac H2BK23ac H2BK24ac H2BK27ac, binder concentration: 500 nM",0.00643 ± 0.00011
same,peptide microarray binding signal,"[2]; peptide modifications: H2BK20ac H2BK23ac H2BK24ac H2BK27ac, binder concentration: 10 nM",0.00579 ± 0.00026
same,peptide microarray binding signal,"[2]; peptide modifications: H2BK20ac H2BK23ac H2BK24ac H2BK27ac, binder concentration: 100 nM",0.00702 ± 0.00069
same,peptide microarray binding signal,[3]; [17],0.00136 ± 0.0002
same,peptide microarray binding signal,[3]; [18],0.00131 ± 2.6e-05
same,peptide microarray binding signal,[4]; [17],0.000982 ± 0.00011
same,peptide microarray binding signal,[4]; [18],0.0011 ± 2.2e-05
B6,peptide microarray binding signal,"[1]; peptide modifications: H2BK20ac H2BK23ac H2BK27ac, binder concentration: 50 nM",0.00646 ± 0.00075
same,peptide microarray binding signal,"[1]; peptide modifications: H2BK20ac H2BK23ac H2BK27ac, binder concentration: 500 nM",0.00214 ± 0.00028
same,peptide microarray binding signal,"[2]; peptide modifications: H2BK20ac H2BK23ac H2BK27ac, binder concentration: 10 nM",0.00585 ± 0.00024
same,peptide microarray binding signal,"[2]; peptide modifications: H2BK20ac H2BK23ac H2BK27ac, binder concentration: 100 nM",0.000992 ± 4.7e-05
same,peptide microarray binding signal,[3]; [19],0.000189 ± 5.4e-06
same,peptide microarray binding signal,[3]; [20],0.0016 ± 0.00014
same,peptide microarray binding signal,[4]; [19],0.000664 ± 5.2e-05
same,peptide microarray binding signal,[4]; [20],0.001211 ± 1.2e-05
B7,peptide microarray binding signal,[1]; [9],0.00342 ± 3.7e-05
same,peptide microarray binding signal,[1]; [10],0.00562 ± 0.00013
same,peptide microarray binding signal,[2]; [11],0.00651 ± 0.00014
same,peptide microarray binding signal,[2]; [12],0.00468 ± 0.0004
same,peptide microarray binding signal,[3]; [13],0.00213 ± 0.0003
same,peptide microarray binding signal,[3]; [14],0.000685 ± 1.5e-05
same,peptide microarray binding signal,[4]; [13],0.000544 ± 1.7e-05
same,peptide microarray binding signal,[4]; [14],0.000865 ± 9e-06
B8,peptide microarray binding signal,[1]; binder concentration: 50 nM,0.00972 ± 0.00026
same,peptide microarray binding signal,[1]; binder concentration: 500 nM,0.0111 ± 0.00017
same,peptide microarray binding signal,[2]; binder concentration: 10 nM,0.0152 ± 0.0002
same,peptide microarray binding signal,[2]; binder concentration: 100 nM,0.00666 ± 0.00025
same,peptide microarray binding signal,[3]; [21],0.0021 ± 7.2e-05
same,peptide microarray binding signal,[3]; [22],0.00428 ± 3.3e-05
same,peptide microarray binding signal,[4]; [21],0.00118 ± 1.6e-05
same,peptide microarray binding signal,[4]; [22],0.00421 ± 8.6e-05
B9,peptide microarray binding signal,"[1]; peptide modifications: H2BK20ac H2BK23ac H2BK24ac, binder concentration: 50 nM",0.00661 ± 0.00032
same,peptide microarray binding signal,"[1]; peptide modifications: H2BK20ac H2BK23ac H2BK24ac, binder concentration: 500 nM",0.0168 ± 0.0019
same,peptide microarray binding signal,"[2]; peptide modifications: H2BK20ac H2BK23ac H2BK24ac, binder concentration: 10 nM",0.0274 ± 0.0038
same,peptide microarray binding signal,"[2]; peptide modifications: H2BK20ac H2BK23ac H2BK24ac, binder concentration: 100 nM",0.0204 ± 0.0078
same,peptide microarray binding signal,[3]; [23],0.00636 ± 0.0011
same,peptide microarray binding signal,[3]; [24],0.0024 ± 0.00011
same,peptide microarray binding signal,[4]; [23],0.00204 ± 0.00015
same,peptide microarray binding signal,[4]; [24],0.00208 ± 8.4e-05
B10,peptide microarray binding signal,"[1]; peptide modifications: H2BK20ac H2BK23ac H2BK24ac H2BK27ac H2BK28ac, binder concentration: 50 nM",0.00442 ± 0.00034
same,peptide microarray binding signal,"[1]; peptide modifications: H2BK20ac H2BK23ac H2BK24ac H2BK27ac H2BK28ac, binder concentration: 500 nM",0.01 ± 0.0008
same,peptide microarray binding signal,"[2]; peptide modifications: H2BK20ac H2BK23ac H2BK24ac H2BK27ac H2BK28ac, binder concentration: 10 nM",0.00871 ± 0.00071
same,peptide microarray binding signal,"[2]; peptide modifications: H2BK20ac H2BK23ac H2BK24ac H2BK27ac H2BK28ac, binder concentration: 100 nM",0.0154 ± 0.0025
same,peptide microarray binding signal,[3]; [25],0.00208 ± 0.00036
same,peptide microarray binding signal,[3]; [26],0.00257 ± 0.0004
same,peptide microarray binding signal,[4]; [25],0.000936 ± 3.8e-05
same,peptide microarray binding signal,[4]; [26],0.00236 ± 0.00011

# Source: the supplement of paper PMC4022240
